Among the test systems are T-47D breast; BT-549 breast; MDA-MB-435 melanoma; SW-620 colon; MCF7 breast; HCT-116 colon; KM12 colon; HCC-2998 colon.
What all share (test): NCI-60 one-dose screen, 48 h (100 = growth as untreated, 0 = no growth, -100 = all killed)
What all share (conditions): 10 µM unless noted

Structures are written as SMILES. This is part of a sample that, as a whole, favours compounds with a hit. Of some 83,000 tested, about 20% had one in any assay.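 Negative percent growth values reflect cell death: -40 means 40% of the cells present at the start died, and -100 means all died.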 Values without a mark were called inactive. Active and inactive are the calls of the source. The calls were made as follows: active = growth percent below 10; inactive = the rest.

In the case of `CC(C)c1ccccc1NC(=O)N1CCC(C(C)C)CC1`, the growth in the test with T-47D breast is 111%; with BT-549 breast, 103%; with MDA-MB-435 melanoma it was 91.9%; in the test with SW-620 colon, 107%; in the test on MCF7 breast, 97.5%; with HCT-116 colon, 108%. Further, the growth with KM12 colon was 113%.
On to `O=C(N/N=C\c1ccc(Cl)cc1Cl)c1ccncc1`, for which the growth is 96.6% in the test with T-47D breast; 65.7% in the test with BT-549 breast; 105% in the test with MDA-MB-435 melanoma; 111% with SW-620 colon; 87.2% in the test on MCF7 breast; 101% in the test on HCT-116 colon. The growth in the test on KM12 colon is 112%.
For the molecule `Cn1c(=O)c2nc3c(=O)n(C)c(=O)n(C)c3nc2n(C)c1=O`, the growth is 91.1% in the test on T-47D breast; 100% with BT-549 breast; 112% in the test on MDA-MB-435 melanoma; 99.8% with SW-620 colon; 93.8% in the test on MCF7 breast; 92.1% with HCT-116 colon. The growth in the test with KM12 colon is 109%.
As for `CCCCCCCCNC(=O)C(C)C`, the growth was 95.2% with T-47D breast; 107% in the test with BT-549 breast; 102% in the test on MDA-MB-435 melanoma; 93.4% with SW-620 colon; 92% in the test on MCF7 breast; 92.7% with HCT-116 colon. Further, in the test with KM12 colon, the growth is 102%.
For the molecule `Nc1c(Br)cc(O)c2c1C(=O)c1ccccc1C2=O`, the growth with T-47D breast is 93.7%; in the test on BT-549 breast, 94.5%; in the test on MDA-MB-435 melanoma, 98%; in the test on SW-620 colon, 61.7%; with MCF7 breast, 83.8%; in the test with HCT-116 colon it was 69.8%. Besides, the growth with KM12 colon was 24.7%.
As for `Cc1cccc2ccccc12`, the growth is 109% with T-47D breast; 99.6% in the test on BT-549 breast; 104% in the test with MDA-MB-435 melanoma; 102% with SW-620 colon; 84.1% with MCF7 breast; 95.8% in the test on HCT-116 colon. Further, in the test on KM12 colon, the growth was 106%.
As to `CCC(=O)Oc1c(C)cc(O)c2ccccc12`, the growth was 79.5% in the test with T-47D breast; 82.1% in the test on BT-549 breast; 95.7% in the test with MDA-MB-435 melanoma; 103% in the test with SW-620 colon; 93.3% in the test with MCF7 breast; 70% in the test on HCT-116 colon. For the same molecule, the growth in the test on KM12 colon was 88.6%.
Turning to `CNc1ccccc1C(N)=O`, the growth in the test on T-47D breast was 98.1%; with BT-549 breast, 101%; in the test with MDA-MB-435 melanoma, 105%; with MCF7 breast it was 92.7%; in the test on HCT-116 colon it was 96.8%; with HCC-2998 colon, 106%. Moreover, the growth in the test with KM12 colon was 101%.
In the case of `N#Cc1ccc2nc[nH]c2c1`, the growth in the test with T-47D breast was 107%; with MDA-MB-435 melanoma, 109%; with SW-620 colon, 104%; in the test on MCF7 breast it was 96.8%; with HCT-116 colon it was 105%; in the test with HCC-2998 colon, 110%. Moreover, in the test on KM12 colon, the growth was 98.5%.
Regarding `Cc1ccc([N+](=O)[O-])c(C)n1`, the growth is 102% in the test on T-47D breast; 99.8% in the test with MDA-MB-435 melanoma; 99.5% in the test on SW-620 colon; 96.2% in the test with MCF7 breast; 104% in the test with HCT-116 colon; 103% in the test on HCC-2998 colon. Also, the growth in the test with KM12 colon is 107%.
In the case of `CCOC(=O)CO`, the growth was 97.7% in the test with T-47D breast; 104% in the test with MDA-MB-435 melanoma; 110% in the test with SW-620 colon; 97.5% in the test on MCF7 breast; 102% with HCT-116 colon; 103% in the test on HCC-2998 colon. Further, in the test with KM12 colon, the growth is 109%.
As for `CN(C)c1ccc(/C=C/C(=O)c2ccc(NC(N)=O)cc2)cc1`, the growth in the test with T-47D breast is 82%; in the test with BT-549 breast it was 91.7%; in the test on MDA-MB-435 melanoma, 93.8%; with MCF7 breast, 58.4%; with HCT-116 colon, 75.4%; in the test with KM12 colon it was 98.5%.
For the molecule `Cn1c(=O)[nH]c2ccccc2c1=O`, the growth is 95.2% in the test with T-47D breast; 91.3% in the test with BT-549 breast; 101% in the test on MDA-MB-435 melanoma; 90.2% in the test on MCF7 breast; 103% in the test on HCT-116 colon; 112% in the test with HCC-2998 colon. Besides, the growth with KM12 colon is 102%.
Consider `CSCCC(NC(=O)C(Cl)Cl)C(=O)O` (centres undefined), for which the growth is 82.9% in the test on T-47D breast; 102% in the test with BT-549 breast; 100% in the test on SW-620 colon; 95.3% with MCF7 breast; 91.2% in the test on HCT-116 colon; 98.8% in the test on HCC-2998 colon. Further, the growth in the test on KM12 colon is 106%.
Turning to `CC(=O)[C@@]1(O)CC[C@H]2[C@@H]3CC[C@@H]4CC(=O)CC[C@]4(C)[C@H]3[C@@H](O)C[C@@]21C`, the growth is 88.2% in the test on T-47D breast; 102% in the test on BT-549 breast; 100% in the test with SW-620 colon; 93.6% in the test with MCF7 breast; 107% with HCT-116 colon; 98.4% with HCC-2998 colon. The growth in the test with KM12 colon was 101%.
As for `Nc1cc2ccccc2c(O)c1O`, the growth in the test with T-47D breast is -0.96% (active); with MDA-MB-435 melanoma, -81.1% (active); with SW-620 colon it was -33.6% (active); in the test on MCF7 breast, -43.2% (active); with HCT-116 colon, -66.9% (active); in the test with HCC-2998 colon, 113%. Besides, the growth in the test on KM12 colon was 62.3%.
For `Nc1cc2c(cc1Cl)C(=O)c1ccccc1C2=O`, the growth was 35.7% in the test on T-47D breast; 37.9% in the test with BT-549 breast; 90.1% in the test on MDA-MB-435 melanoma; 65.9% in the test with MCF7 breast; 1.71% (active) with HCT-116 colon; 69% with HCC-2998 colon. The growth with KM12 colon is 28.8%.
On to `COC1=C(OC)C(=O)C(SC/C=C(\C)CCCC(C)CCCC(C)CCCC(C)C)=CC1=O` (centres undefined), for which the growth with T-47D breast was 12.5%; with MDA-MB-435 melanoma, 18.5%; with SW-620 colon it was 18.7%; with MCF7 breast it was 4.9% (active); in the test on HCT-116 colon it was 9.93% (active); in the test on HCC-2998 colon, -4.48% (active). Moreover, the growth with KM12 colon was 11.6%.
For the molecule `Cc1ccc(S(N)(=O)=O)cc1Cl`, the growth in the test with T-47D breast was 102%; with MDA-MB-435 melanoma, 114%; with SW-620 colon it was 114%; with MCF7 breast it was 96.3%; in the test on HCT-116 colon it was 104%; in the test with HCC-2998 colon it was 116%. Further, in the test with KM12 colon, the growth was 112%.
With `Cn1c(=O)c2[nH]c(CCCCC(=O)O)nc2n(C)c1=O`, the growth with T-47D breast is 113%; in the test on BT-549 breast, 106%; in the test on MDA-MB-435 melanoma, 110%; with SW-620 colon, 101%; in the test with HCT-116 colon, 106%; with HCC-2998 colon, 111%. For the same molecule, in the test on KM12 colon, the growth is 106%.

The values are drawn from PubChem BioAssay (NCI).
